Results with a measured potency or affinity are listed apart. Active and inactive are the calls of the source. The rule behind the calls is not given here.

Results on five molecules are retold here after PubChem BioAssay.

This assay is described as follows: OVCAR8 cell viability loss – plate reader, dry powder samples, PAX8 project, dose response (AID 743197). The note with it: series mostly up to 35 µM.
As to `C[C@@H]1CN([C@H](C)CO)C(=O)c2cc(NC(=O)Nc3ccc(F)cc3)ccc2O[C@@H](C)CCCCO[C@H]1CN(C)C(=O)NC1CCCCC1`, the result was inactive.
For the molecule `O=C(Cc1ccccc1)N1CC[C@H]2[C@H](CO)Nc3ccc(C4=CCCCC4)cc3[C@H]21`, the molecule was classed as inactive.
To `C[C@H]1CN([C@@H](C)CO)S(=O)(=O)c2ccc(C#Cc3ccc(F)cc3)cc2O[C@@H]1CN(C)C(=O)NC1CCCCC1` belongs “inactive”.
As for `C[C@@H]1CN([C@H](C)CO)C(=O)c2cc(NC(=O)Nc3ccc(C(F)(F)F)cc3)ccc2O[C@@H](C)CCCCO[C@H]1CN(C)S(=O)(=O)c1ccccc1`, the entry is “inactive”.
Take `C[C@@H]1CN([C@@H](C)CO)C(=O)c2cc(NS(=O)(=O)c3cccs3)ccc2O[C@@H](C)CCCCO[C@H]1CN(C)Cc1ccc(C(F)(F)F)cc1`: the outcome was inactive.
